Reference: PubChem BioAssay (NCATS)
Values without a mark were called inactive. Records with an inconclusive call do not appear. A call without a number means that no potency is given here. The source made the active and inactive calls. The call rests on the fitted dose curve; in most records, active means well fitted curve in the direction sought with a large enough effect; inconclusive means small, poorly fitted or top-dose-only effect, or another doubt; inactive means no such curve, though single readings can be large; an effect the other way counts as inactive or inconclusive.

Columns and labels:
[1] = target: Glutathione peroxidase 1 (Homo sapiens) (UniProt P07203); experiment: Primary qHTS Assay for Inhibitors of Recombinant Selenoprotein Glutathione Peroxidase 1 (GPX1) (AID 1845191); further: nearly all actives have a fitted effect of over 65% in size
Chain of Glutathione peroxidase 1 (Homo sapiens) (P07203 whole entry, looked up): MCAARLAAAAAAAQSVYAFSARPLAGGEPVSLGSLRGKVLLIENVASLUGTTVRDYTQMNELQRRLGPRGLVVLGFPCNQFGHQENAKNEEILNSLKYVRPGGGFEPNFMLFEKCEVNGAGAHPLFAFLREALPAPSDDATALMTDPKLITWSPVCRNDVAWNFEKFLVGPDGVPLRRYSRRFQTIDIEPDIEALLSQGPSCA
Method in brief: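 GPX1 10 nM, GR 100 nM, GSH 1 mM, NADPH 0.5 mM, CHP 0.5 mM (final). 30-min cpd preincubation, RT. Ex340/Em450 read t=0, t=15 min.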

[2] = target: Phospholipid hydroperoxide glutathione peroxidase GPX4 (Homo sapiens) (UniProt P36969); experiment: Primary qHTS Assay for Inhibitors of Recombinant Selenoprotein Glutathione Peroxidase 4 (GPX4) (AID 1845192); further: nearly all actives have a fitted effect of over 65% in size; on activity change, negative = inhibition: series mostly up to about 50 µM
Chain of Phospholipid hydroperoxide glutathione peroxidase GPX4 (Homo sapiens) (P36969 whole entry, looked up): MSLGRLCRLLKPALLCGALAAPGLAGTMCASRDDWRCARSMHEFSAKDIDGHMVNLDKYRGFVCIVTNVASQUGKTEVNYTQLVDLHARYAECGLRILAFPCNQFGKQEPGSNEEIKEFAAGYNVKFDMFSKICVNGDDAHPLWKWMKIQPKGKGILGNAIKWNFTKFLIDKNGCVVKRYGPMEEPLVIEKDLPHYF
Method in brief: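 qHTS, GR-coupled: GPX4 200 nM + cpd 30 min RT → GSH 1 mM, NADPH 0.5 mM, GR 100 nM → CHP 0.5 mM start; fluor 340/450 at t0 and t15 min; no-enzyme wells as control.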

[3] = target: Luciferin 4-monooxygenase (Photinus pyralis) (UniProt P08659); experiment: Primary firefly luciferase (FLuc) qHTS assay for identification of artifact compounds. (AID 1845220); further: nearly all actives have a fitted effect of over 60% in size; on activity change, negative = inhibition: series mostly up to about 54 µM
Method in brief: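 Reaction readout was CCD-imaged luminescence, taken 5 min after adding 10 nM purified firefly enzyme to compound-treated wells holding 10 uM luciferin and ATP in pH 7.6 buffer.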

[4] = Primary fluorescence-based thiol-reactive (MSTI) qHTS assay for identification of artifact compounds. (AID 1845221); further: nearly all actives have a fitted effect of over 65% in size; further: potency means the concentration at half of the fitted maximal effect;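 on activity change, negative = thiol reactive: series mostly up to about 54 µM; thiol-reactive compounds lower the probe fluorescence signal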
Method in brief: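 First, 4 uM MSTI in 2% DMSO/PBS pH 7.4 was dispensed; next, compounds were added; then plates sat 1 h at room temperature without light. Finally, emission at 598 nm was recorded.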

| SMILES | Potency [1] | Potency [2] | Potency [3] | Potency [4] | outcome [3] | activity change, negative = thiol reactive [4] | activity change, negative = inhibition [3] |
| --- | --- | --- | --- | --- | --- | --- | --- |
| Cc1c(F)cc(C(=O)NC2CC2)cc1-c1ccc(C(=O)NCC(C)(C)C)cn1 | inactive | inactive | inactive | inactive |  |  |  |
| CC(=O)OC1CC2C(C)(C)C(=O)C=CC2(C)C2CC(=O)C3=C(CCC3C3=CC(O)OC3=O)C12C (stereo not given) | inactive | inactive | inactive | inactive |  |  |  |
| CC1(CO)CCCC2(C)C1C(OC(=O)c1ccccc1)CC1C(=O)OCC12O (stereo not given) | inactive | inactive | inactive | inactive |  |  |  |
| CSCC1OC(n2cnc3c(N)ncnc32)C(O)C1O (stereo not given) | inactive | inactive | inactive | inactive |  |  |  |
| COC(=O)C1=COC(OC2OC(CO)C(O)C(O)C2O)C2C(C)C(OC(=O)/C=C/c3ccc(O)cc3)C(O)C12 (stereo not given) | inactive | inactive | inactive | 11.6 µM (active) |  |  |  |
| C=C1C(=O)O[C@@H]2C[C@]3(C)[C@@H](CCC(C)=O)[C@@H]3C[C@H]12 | inactive | inactive | inactive | inactive |  |  |  |
| Cc1onc(-c2ccccc2Cl)c1C(=O)N(C)c1ccc(Cl)cc1 | inactive | inactive | inactive | inactive |  |  |  |
| C=C(C)[C@@H]1CC[C@]2(CO)CC[C@]3(C)[C@H](CC[C@@H]4[C@@]5(C)CC[C@H](O)C(C)(C)[C@@H]5CC[C@]43C)[C@@H]12 | inactive | inactive | inactive | inactive |  |  |  |
| O=C(O[C@@H]1O[C@H](CO)[C@@H](O)[C@H](O)[C@H]1O)c1ccccc1 | inactive | inactive | inactive | 23.8 µM (active) |  |  |  |
| OCC(O)C(c1c[nH]c2ccccc12)c1c[nH]c2ccccc12 (stereo not given) | inactive | inactive | inactive | 6.7 µM (active) |  |  |  |
| O=C(NC/C=C/CN1CCN(c2cccc(Cl)c2Cl)CC1)c1ccc(-c2ccccn2)cc1 | inactive | inactive | inactive | inactive |  |  |  |
| CC(=O)NC(C(=O)OC1CCC(C)(C)C2CC=C3C(=O)OCC3C12C)C(C)C (stereo not given) | inactive | inactive | inactive | inactive |  |  |  |
| CN1CCN(c2nc(-c3ccc(C(=O)NC4(C(=O)NCC#N)CCCCC4)cc3)cs2)CC1 | inactive | inactive | inactive | inactive |  |  |  |
| C=C1[C@H](OC(C)=O)[C@H]2[C@@H](OC(=O)c3ccccc3)[C@@H](C)C[C@]2(O)[C@@H](OC(C)=O)[C@H](C)/C=C/C(C)(C)C(=O)[C@H](OC(C)=O)[C@H]1OC(C)=O | inactive | inactive | inactive | inactive |  |  |  |
| Cc1ccc(-n2nc(C(C)(C)C)cc2NC(=O)Nc2cc(COc3cccnc3)[nH]n2)cc1 | inactive | inactive | inactive | inactive |  |  |  |
| COc1ccc(S(=O)(=O)Nc2nc(-c3cccc([N+](=O)[O-])c3)cs2)cc1OC | inactive | inactive | inactive | 1.19 µM (active) |  |  |  |
| C[C@@H]1O[C@@H](O[C@H]2[C@H](O[C@H]3[C@H](O[C@H]4CC[C@@]5(C)C(CC[C@]6(C)C5CC=C5[C@@H]7CC(C)(C)CC(=O)[C@]7(C)CC[C@]56C)[C@@]4(C)CO)O[C@H](C(=O)O)[C@@H](O)[C@@H]3O)O[C@H](CO)[C@H](O)[C@@H]2O)[C@H](O)[C@H](O)[C@H]1O (stereo not given in full) | inactive | inactive |  |  | inactive [at 11.6 µM] | 40% [at 11.5 µM] |  |
| CC1(C)CC[C@]2(C(=O)O)CC[C@]3(C)C(=CCC4[C@@]5(C)C[C@@H](O)[C@H](O)[C@](C)(CO)C5CC[C@]43C)[C@@H]2[C@@H]1O (stereo not given in full) | inactive | inactive | inactive | inactive |  |  |  |
| CC1(C)OC(=O)CC(O)C2(C)C1CC(=O)C1(C)C2C(O)CC2(C)C(c3ccoc3)OC(=O)C3OC321 (stereo not given) | inactive | inactive | inactive | inactive |  |  |  |
| CC1(C)CC2C3=CCC4[C@@]5(C)CC[C@H](OC6OCC(O)C(OC7OC(CO)C(O)C(O)C7O)C6O)C(C)(C)C5CC[C@@]4(C)[C@]3(C)C[C@H](O)[C@@]2(CO)[C@H](OC(=O)c2ccccc2)C1 (stereo not given in full) | inactive | inactive |  |  |  | 159% [at 11.5 µM] | -8.37% [at 11.6 µM] |
| CC(O)C1NC(=O)C2CCCN2C1=O (stereo not given) | inactive | inactive | inactive | inactive |  |  |  |
| CC1=C2C(=O)C=C(CO[C@@H]3O[C@H](CO)[C@@H](O)[C@H](O)[C@H]3O)[C@@H]2[C@H]2OC(=O)[C@H](C)[C@@H]2[C@@H](O)C1 | inactive | inactive | inactive | inactive |  |  |  |
| C[C@H]1[C@H](C)CC[C@]2(C(=O)O)CC[C@]3(C(=O)O)C(=CCC4[C@@]5(C)CC[C@H](O[C@@H]6O[C@@H](C)[C@H](O)[C@@H](O)[C@H]6O)C(C)(C)C5CC[C@]43C)[C@H]12 (stereo not given in full) | inactive | inactive | inactive | inactive |  |  |  |
| CC(C)=C1CC2[C@](C)(CC[C@@H](OC(=O)C3(C)OC3C)[C@@]2(C)O)CC1=O (stereo not given in full) | inactive | inactive | inactive | inactive |  |  |  |
| COc1ccc(Oc2c(Cl)cnn(C3c4ccccc4-c4ccccc43)c2=O)cc1 | inactive | inactive | inactive | inactive |  |  |  |
